From PubChem
p97 ATPase inh = inhibitors of human p97 ATPase, primary screen, biochemical; Transitional endoplasmic reticulum ATPase (Homo sapiens), P55072; recombinant p97 ATPase, Kinase-Glo ATP luminescence, 3 h; inhibition, % at 8 µM; 220,000 compounds, 0.42% hits; AID 1481, 2009; in the data active means inhibition above about 15%;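 further: 0% = DMSO vehicle and 100% = wells lacking enzyme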
LYPLA2 inh = LYPLA2 inhibitors, primary screen, counter-screen for PME1 inhibitor project, biochemical, fluorescence polarization, FP-Rh probe ABPP; 320,000 compounds, 0.38% hits; inhibition, % at 5.9 µM; Acyl-protein thioesterase 2 (Homo sapiens), O95372; recombinant LYPLA2;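 active means inhibition above the screen-wide mean plus 3 SD, limit set per campaign, cut at about 26% in these data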;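 further: 0% = LYPLA2 with DMSO and 100% = wells lacking LYPLA2 enzyme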
Target sequence (O95372 whole entry, looked up): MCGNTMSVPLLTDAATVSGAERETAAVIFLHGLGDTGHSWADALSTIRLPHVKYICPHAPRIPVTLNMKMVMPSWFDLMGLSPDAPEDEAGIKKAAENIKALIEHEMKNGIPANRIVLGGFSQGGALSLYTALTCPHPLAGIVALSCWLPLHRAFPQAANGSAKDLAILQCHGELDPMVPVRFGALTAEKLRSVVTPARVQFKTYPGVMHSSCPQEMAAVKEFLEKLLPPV
Rin1-Abl PPI inh = inhibitors of Rin1-Abl protein binding, primary screen, biochemical, TR-FRET. Tyrosine-protein kinase ABL1 (Homo sapiens) + Ras and Rab interactor 1 (Homo sapiens), …. inhibition, % at 7.35 µM. 360,000 compounds, 0.4% hits; in the data active means inhibition above about 5%, passing the limit was not always enough
PREPL inh = PREPL enzyme inhibitors, primary screen, biochemical, fluorescence polarization; 320,000 compounds, 0.68% hits; Prolyl endopeptidase-like (Homo sapiens), Q4J6C6; inhibition, % at 5.96 µM; recombinant PREPL, fluorescence polarization activity-based probe; in the data active means inhibition above about 43%;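 further: 0% = enzyme with DMSO and 100% = wells lacking enzyme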
Hck-Nef inh = inhibitors of Nef-activated human Hck kinase, primary screen, biochemical, Z-Lyte FRET, 384-well, Hck-YEEI | Recombinant Hck-YEEI plus Nef, Z-Lyte FRET kinase assay | inhibition, % at 20 µM | 220,000 compounds, 0.68% hits | AID 463187, 2010;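 active means Hck-Nef kinase inhibition above about 50%, limit read from the data; inactive means inhibition below that limit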;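 further: 0% = DMSO with Hck plus Nef and 100% = Hck alone without Nef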
LYPLA1 counter = LYPLA1 inhibitors, primary screen, counter-screen for PME1 inhibitor project, biochemical, fluorescence polarization, FP-Rh probe ABPP | recombinant LYPLA1 | inhibition, % at 5.9 µM | 320,000 compounds, 0.16% hits | AID 2174, 2009;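 active means inhibition above the mean of all tested compounds plus 3 SD, set per campaign, cut at about 14% in these data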;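 further: inhibitors block serine hydrolase probe labeling of LYPLA1 so polarization falls; 0% = enzyme with DMSO and 100% = wells lacking LYPLA1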
Target sequence (O75608 whole entry, looked up): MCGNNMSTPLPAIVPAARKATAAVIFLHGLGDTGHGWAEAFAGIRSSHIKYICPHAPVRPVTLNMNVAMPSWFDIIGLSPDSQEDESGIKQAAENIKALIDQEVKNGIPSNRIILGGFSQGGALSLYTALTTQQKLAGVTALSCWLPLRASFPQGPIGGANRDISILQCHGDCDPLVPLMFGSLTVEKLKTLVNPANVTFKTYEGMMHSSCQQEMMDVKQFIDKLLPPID
Hck Nef conf = retest of Hck:Nef kinase inhibitor hits, confirmation, biochemical, Z-Lyte FRET, 384-well, p-Tyr peptide counterscreen; shares compounds with Hck-Nef inh; 1,300 compounds, 28% hits; Recombinant Hck-YEEI:Nef, Z-Lyte FRET kinase assay; calls only at 10 µM;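 active means average inhibition of at least 50%, with Z-scores no higher than 3 in both the phospho-tyrosine peptide and fluorescence counterscreens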
Numbers without * were called inactive; i = inactive; / = not tested or not shown; + = active, no number. The list is not random: actives were taken first. Their share in the collection is about 1.7%.

SMILES | p97 ATPase inh | LYPLA2 inh | Rin1-Abl PPI inh | PREPL inh | Hck-Nef inh | LYPLA1 counter | others
Cc1cc2c(s1)c1cnn(CC(=O)NCCc3ccccc3)c(=O)c1n2C | 0 | -6 | / | 12 | 76* | -3 | Hck Nef conf=i
CCC(C)Nc1nc(N)c([N+](=O)[O-])c(Nc2cc(OC)ccc2OC)n1 (stereo not given) | 4 | -7 | 0 | 28 | 52* | 1 | Hck Nef conf=i
Cc1ccc(N(CC(=O)NCc2ccccc2)C(=O)c2csnn2)cc1 | / | 3 | 1 | 1 | / | 2
O=C(O)C1CSC(c2coc3ccccc3c2=O)N1 (stereo not given) | 2 | 0 | 2 | -9 | 91* | -5 | Hck Nef conf=+
Cc1cc(NC(=O)c2ccc(S(=O)(=O)N3CCc4ccccc43)cc2)no1 | 4 | -18 | 2 | -14 | 52* | -5 | Hck Nef conf=i
Cc1cc2c(s1)c1cnn(-c3ccccc3)c(=O)c1n2C | / | / | -1 | 15 | / | /
CC(C)(C)[C@@H]1C=C(C(=O)N2CCN(Cc3ccc4c(c3)OCO4)CC2)O[C@H](OCc2ccc(CO)cc2)C1 | 1 | 7 | -1 | 25 | -4 | 2
CCOc1ccc(S(=O)(=O)c2c[nH]c3ccccc3c2=O)cc1 | / | -9 | 0 | 1 | / | -8
CCOC(=O)N1CCN(Cc2nc3cc(NC(=O)c4ccco4)ccc3n2C)CC1 | / | -2 | 2 | 8 | / | -7
Cc1ccc(-c2ocnc2C(=O)N2CCOCC2)cc1 | / | 2 | -2 | -9 | / | -3
COCCNc1nc(-c2cc(C)n(CCc3ccc(OC)cc3)c2C)cs1 | 2 | 7 | 4 | 29 | 51* | 4 | Hck Nef conf=i
O=C1NN(c2ccccc2)C(=O)/C1=C\c1ccc(-c2cc([N+](=O)[O-])ccc2O)o1 | 8 | / | 0 | / | 76* | / | Hck Nef conf=+
CCN1CCN(c2ccc(S(=O)(=O)N3CCOCC3)cc2NC(=O)CCC(C)C)CC1 | / | 0 | 3 | 3 | / | 2
COCCN1C=C(C(=O)OC)C(c2ccccc2Cl)C(C(=O)OC)=C1 | -2 | 2 | 2 | 0 | 153* | 1
COc1ccc(NC(=O)Nc2cccc3c2O[C@H](CN(C)Cc2ccc(-c4ccccc4)cc2)[C@@H](C)CN([C@H](C)CO)C3=O)cc1 | / | / | 3 | 21 | / | /
N#CC1=C(N)Oc2cc(N)ccc2C1C1CCCCC1 (stereo not given) | 3 | -7 | 2 | 10 | 51* | -4 | Hck Nef conf=i
Cc1ccccc1C(=O)NC1CCN(C(=O)Nc2ccc(F)cc2)CC1 | / | 0 | 5 | 2 | / | 3
O=C(N/N=C/c1ccc([N+](=O)[O-])cc1)c1cc(-c2ccc3c(c2)OCO3)n[nH]1 | 7 | -11 | -1 | 5 | 64* | -5 | Hck Nef conf=i
CCCCCCc1cc2cc(C(=O)OCC)c(=O)oc2cc1O | -3 | -2 | -3 | -6 | + | 1
CCOC(=O)Cn1nc(-c2ccc(Cl)cc2)ccc1=O | 0 | 4 | -3 | 14 | 2 | 0
O=C(COc1ccc(Cl)cc1Cl)N1CCNC1=O | / | 3 | 5 | 8 | / | 0
O=C(NCCS(=O)(=O)N1CCN(c2ccc(F)cc2)CC1)C12CC3CC(CC(C3)C1)C2 | / | 8 | 1 | 12 | / | 4
CCCn1c(=N)c(C#N)cc2c(=O)n3ccccc3nc21 | 3 | -3 | 1 | 11 | 60* | -3
CCOC(=O)c1cc2c(=O)n3ccccc3nc2n(CC2CCCO2)c1=NC(C)=O (stereo not given) | 1 | -2 | -7 | 1 | 193* | -3
O=C(Nc1cccc(C(F)(F)F)c1)c1cccnc1NCCc1ccccc1 | -4 | -30 | 1 | -9 | -1 | -17
COc1ccc(/C=C2\C(=O)ON=C2c2cccc([N+](=O)[O-])c2)cc1 | 6 | 3 | / | 3 | 53* | -1 | Hck Nef conf=i
